Experimental data: PubChem BioAssay (NCATS)
Results filed as inconclusive are left out. Activity calls are given as the source filed them. The call rests on the fitted dose curve; in most records, active means well fitted inhibition curve with a large enough effect; inconclusive means small, poorly fitted or top-dose-only effect; inactive means flat fitted curve, though single readings scatter.

Tests used:
Experiment in all cases: qHTS profiling for inhibitors of Plasmodium falciparum proliferation (AID 504749); further: nearly all actives have a fitted effect of over 60% in size
3D7 = details: P. falciparum in erythrocytes, SYBR Green DNA, 72 h; series mostly up to 12.8 µM
How it was run: (§1)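 In a 72 h erythrocytic culture (37 C, humidified, 5% CO2) at 2.5% hematocrit and 0.3% starting parasitemia, compounds were tested; SYBR Green I in detergent lysis buffer stained parasite DNA overnight.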

AA1029 = details: P. falciparum in erythrocytes, SYBR Green DNA, 72 h; series mostly up to 12.8 µM
How it was run: as §1

C2A = details: P. falciparum in erythrocytes, SYBR Green DNA, 72 h; series mostly up to 12.8 µM
How it was run: as §1

CP194 = details: P. falciparum in erythrocytes, SYBR Green DNA, 72 h; series mostly up to 12.8 µM
How it was run: as §1

CP215 = details: P. falciparum in erythrocytes, SYBR Green DNA, 72 h; series mostly up to 28.7 µM
How it was run: as §1

CP217 = details: P. falciparum in erythrocytes, SYBR Green DNA, 72 h; series mostly up to 12.8 µM
How it was run: as §1

CP237 = details: P. falciparum in erythrocytes, SYBR Green DNA, 72 h; series mostly up to 12.8 µM
How it was run: as §1

CP250 = details: P. falciparum in erythrocytes, SYBR Green DNA, 72 h; series mostly up to 12.8 µM
How it was run: as §1

CP252 = details: P. falciparum in erythrocytes, SYBR Green DNA, 72 h; series mostly up to 12.8 µM
How it was run: as §1

CP265 = details: P. falciparum in erythrocytes, SYBR Green DNA, 72 h; series mostly up to 12.8 µM
How it was run: as §1

CP269 = details: P. falciparum in erythrocytes, SYBR Green DNA, 72 h; series mostly up to 12.8 µM
How it was run: as §1

CP286 = details: P. falciparum in erythrocytes, SYBR Green DNA, 72 h; series mostly up to 12.8 µM
How it was run: as §1

CP329 = details: P. falciparum in erythrocytes, SYBR Green DNA, 72 h; series mostly up to 12.8 µM
How it was run: as §1

DIV30 = details: P. falciparum in erythrocytes, SYBR Green DNA, 72 h; series mostly up to 12.8 µM
How it was run: as §1

Dd2 = details: P. falciparum in erythrocytes, SYBR Green DNA, 72 h; series mostly up to 12.8 µM
How it was run: as §1

GB4 = details: P. falciparum in erythrocytes, SYBR Green DNA, 72 h; series mostly up to 12.8 µM
How it was run: as §1

N140 = details: P. falciparum in erythrocytes, SYBR Green DNA, 72 h; series mostly up to 12.8 µM
How it was run: as §1

P93_24 = details: P. falciparum in erythrocytes, SYBR Green DNA, 72 h; series mostly up to 12.8 µM
How it was run: as §1

P94_40 = details: P. falciparum in erythrocytes, SYBR Green DNA, 72 h; series mostly up to 12.8 µM
How it was run: as §1

PAD = details: P. falciparum in erythrocytes, SYBR Green DNA, 72 h; series mostly up to 12.8 µM
How it was run: as §1

Measured: Potency
Potency means the concentration at half of the fitted maximal effect.

Cc1cc(/C=C\c2ccc3cc(N(C)C)ccc3[n+]2C)c(C)n1-c1ccccc1
active: 3D7 891 nM | AA1029 1580 nM | C2A 2510 nM | CP194 2870 nM | CP215 3220 nM | CP217 3160 nM | CP237 562 nM | CP250 2820 nM | CP252 3550 nM | CP265 2510 nM | CP269 2560 nM | CP286 355 nM | CP329 2030 nM | DIV30 2560 nM | Dd2 398 nM | GB4 3220 nM | N140 3980 nM | P93_24 708 nM | P94_40 1000 nM | PAD 3160 nM
